Screening results as filed in PubChem BioAssay.
This excerpt belongs to a sample that is enriched for hits.
Tg IFNy HTS: inhibitors of Toxoplasma gondii growth with IFN-gamma; Toxoplasma gondii growth in IFN-gamma-treated host cells; hits give low values; activity change, negative = inhibition, % (no concentration beside the values); 69,000 tested, 3.8% active; in the data active means activity change below about -70%, passing the limit was not always enough;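 further: host cells are HeLa cells infected with Toxoplasma gondii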
An asterisk follows results filed as active; i = inactive.

SMILES	Tg IFNy HTS
CC1(C)CC[C@]2(C(=O)O)CC[C@]3(C)C(=CCC4[C@@]5(C)CC[C@@H](O)C(C)(C)C5CC[C@]43C)C2C1 (some centres undefined)	-58
Cc1ncc(CN2CCC(c3nn(C)c(=O)n3-c3ccccc3)CC2)s1	-6
Cc1ccc(C)c(-c2coc(-c3ccc(NC(=O)NC4CCCCC4)cc3)n2)c1	2
O=C(COCc1ccccc1)NCc1cnn2ccccc12	-30
COc1ccc(S(=O)(=O)N2CCCC3(CN(C(C)=O)Cc4cc(C)ccc4O3)C2)cc1 (centres undefined)	-41
CC(C)c1c(O)ccc2c1CCC1C(C)(C)CCC[C@]21C (some centres undefined)	-46
C[C@@H]1CN([C@H](C)CO)C(=O)c2cc(N(C)C)ccc2O[C@H]1CN(C)Cc1ccc(Oc2ccccc2)cc1	60
Cn1nnnc1SCCNC(=O)C1(c2ccccc2F)CC1	-12
CCOC(=O)C1CCN(C(=O)c2ccc(-c3csc(C4CC4)n3)cc2)CC1	160
c1ccc(CNc2cc(-c3ccc(-n4cnnc4)nc3)c3cc[nH]c3n2)nc1	-6
CC(C)Oc1ccc(NC(=O)c2nc3c(n2C(C)C)CCN(C(=O)c2ccccc2)C3)cc1	-89*
COc1ccccc1CNc1nc(C(C)n2cnc3ccccc32)cc(=O)[nH]1 (centres undefined)	0
CN(CC1CCCCO1)C(=O)c1ccc(CN2CCCC2)o1 (centres undefined)	-15
CCCCCOC(=O)Nc1nc(=O)n([C@@H]2O[C@H](C)[C@@H](O)[C@H]2O)cc1F	-53
CCOC(=O)c1ccc2nc(-n3cccc3)sc2c1	235
COc1cccc(-c2nc3c(s2)CN(S(=O)(=O)c2cc(C)ccc2C)CC3)c1	-102*
OC[C@H]1O[C@H](O[C@H]2O[C@H](CO)[C@@H](O)[C@H](O)[C@H]2O)[C@H](O)[C@@H](O)[C@@H]1O	8
CCO[C@H]1COC[C@@H]1NC(=O)c1cc(NC(C)=O)ccc1Cl	13
COc1ccc(NC(=O)Cn2c(=O)cc(C(=O)N3CCCC3)c3ccccc32)c(OC)c1	1
COc1ccc(CN(C)C[C@@H]2OCCCC[C@@H](C)Oc3ccc(NC(=O)C4CCCCC4)cc3C(=O)N([C@H](C)CO)C[C@@H]2C)cc1	161
COc1ccc(Cc2nnc3sc(Cc4ccccc4)nn23)cc1	30
CC(=O)N1CCC2(CC1)CC(Oc1ccccc1)CO2 (centres undefined)	-1
COc1ccc(CNc2nc(-c3nnc(-c4ccccc4)o3)nc3ccccc23)cc1	i
CCC(C)NC(=O)Cn1c(=O)c(S(=O)(=O)c2ccccc2)cc2ccccc21 (centres undefined)	-19
CCOC(=O)C1CCCN(C(=O)c2ccc(-c3nc(CN4CCc5ccccc54)c(C)o3)cc2)C1 (centres undefined)	56
SMILES	Tg IFNy HTS
CC(=O)[C@H]1CCC2C3CC=C4C[C@@H](O)CC[C@]4(C)C3CC[C@@]21C (some centres undefined)	11
CCCc1nc(C(=O)N2Cc3cnc(C(C)(C)C)nc3C2)cs1	-30
O=C(/C=C/c1ccccc1)c1ccccc1	28
Cc1ccc(F)cc1-n1c(Cc2ccc(O)cc2)n[nH]c1=O	7
Cc1ccc(C)c(NC(=O)c2c(O)c3ccccc3n(-c3ccccc3)c2=O)c1	173
CN1CCCC2(CCN(C(=O)CCc3nc4ccccc4s3)C2)C1=O (centres undefined)	2
Cc1ccc(NC(=O)Cn2c(=O)ccc3cc(S(=O)(=O)N4CCC(C)CC4)ccc32)cc1Cl	-93*
CCOCC(=O)Nc1ccc2c(c1)CCC(=O)N2CCOC	0
COc1ccc(-c2ccnc(-c3cccs3)n2)cc1	-103*
CCS(=O)(=O)N1Cc2c(Cn3ccnc3)nn(C(C)C)c2C1	2
CC(NC(=O)c1cc2ccccc2[nH]1)C(=O)N1CCN(c2ccccn2)CC1 (centres undefined)	31
CC(C)NC(=O)c1ccc2ncnc(N3CCCCC3)c2c1	-10
Cc1oc(-c2ccc(NC(=O)c3cccc(F)c3)cc2)nc1Cn1cccn1	-87*
Cc1ccc(CN2CCC3(CC2)OCC(=O)N(Cc2csc(C)n2)C3C)o1 (centres undefined)	-6
CO[C@@H]1CCN(C(=O)c2ccn(C)n2)C[C@@H]1Cc1cccc(C)c1	23
CC(=O)N1CCC2(C=C(C(=O)Nc3cccc(C(N)=O)c3)c3ccccc3O2)CC1	-61
CON(C)Cc1csc(NC(=O)OC(C)(C)C)n1	1
CCCN1C(=O)CCc2cc(NS(=O)(=O)c3ccc(C(F)(F)F)cc3)ccc21	-82*
CC(=O)N1C(C(=O)O)Cc2c([nH]c3ccccc23)C1C (centres undefined)	124
COc1ccccc1CNC(=O)c1ccc(C)c(NC(=O)C2CC2)c1	112
CC1(C)CC2(CCCN(Cc3nc4c(c(=O)[nH]3)C3(CCCCC3)Cc3ccccc3-4)C2)CCO1 (centres undefined)	-85*
CC(=O)[C@H]1[C@H](C#N)C[C@H]2[C@@H]3CC=C4C[C@@H](O)CC[C@]4(C)[C@H]3CC[C@@]21C	-84*
COCC1CC2(CCN(Cc3cnn(C)c3)CC2)CN1Cc1ccccn1 (centres undefined)	4
CCn1ncnc1C(C)NC(=O)c1cc(-n2cccn2)ccc1Cl (centres undefined)	106
Cc1ccc(-c2nc3c(s2)CN(C(=O)Nc2cc(C)ccc2C)CC3)cc1	-35
SMILES	Tg IFNy HTS
CN(Cc1ncc[nH]1)c1nc(-c2cccnc2)nc2c1cnn2C	-6
NCC1Cc2cc(-c3ccc(Cn4ccnc4)cc3)cc(F)c2O1 (centres undefined)	-40
CC(C)C(=O)NCc1csc(C2CCCN(C(=O)c3cc(F)cc(F)c3)C2)n1 (centres undefined)	41
Cc1cccc(Nc2nc(C(=O)NC3CCCC3)nc3ccccc23)c1	-65
CCc1cc(C(=O)Cc2nc3ccccc3s2)c(O)cc1O	96
O=C1NC(C(=O)N2CCc3onc(-c4cccc5ccccc45)c3C2)CO1 (centres undefined)	-19
CCc1ccc(S(=O)(=O)N2CCC3(CC2)Nc2ccc(C)c(C)c2-n2cccc23)cc1	17
COc1ccc(C(=O)NCCc2sc(-c3cccc(F)c3)nc2C)c(OC)c1	-42
CC(=O)N(c1ccc(NS(=O)(=O)c2cccs2)cn1)S(=O)(=O)c1cccs1	-102*
COc1ccc(CNC(=O)Cn2c(=O)n(Cc3ccc(F)cc3)c(=O)c3ccccc32)cc1	-73*
CCOC(=O)c1nc(Nc2cccc(OC)c2)c2ccccc2n1	-4
CCOC(=O)C(C)NC(=O)c1cc(-c2cccnc2)n[nH]1 (centres undefined)	12
CS(=O)(=O)N1CCOC2CCN(Cc3ccc[nH]3)CCC21 (centres undefined)	-9
COc1ccc(C(=O)Nc2ccc(-c3nc(Cn4cc(C)cn4)c(C)o3)cc2)cc1F	34
CCc1c(C)[nH]n2c(=O)cc(Cc3ccc(F)cc3)nc12	-103*
O=C(NCc1c(Cl)cccc1Sc1ccc(Cl)cc1)c1ccc(Cl)cc1	-102*
C=CCN1C(=O)C2(NCCc3c2[nH]c2ccc(Cl)cc32)c2ccccc21 (centres undefined)	-54
C(=C/c1nccc2c1[nH]c1ccccc12)/c1ccc2c(c1)OCO2	133
COc1ccc(N2CCN(C(=O)c3cc4cccnc4n(Cc4ccc(Cl)cc4)c3=O)CC2)cc1	63
CC1CCN(Cc2ccc(C(=O)N3CCOC(C(F)(F)F)C3)o2)CC1 (centres undefined)	-3
Cc1nc(CN2C[C@@H](c3ccccc3)[C@@]3(CCNC3=O)C2)cs1	-14
COC(=O)[C@@H]1C[C@H](NS(=O)(=O)c2cc(OC)ccc2OC)CN1C	1
CCS(=O)(=O)N1CCC2(CC1)OC(=O)C(C)=C2C(=O)Nc1ccc2c(c1)OCO2	-52
CCCN1C(=O)CCc2cc(NS(=O)(=O)c3ccc(CC)cc3)ccc21	-82*
COc1ccc(CCN2C[C@]34CN(c5ncc(F)cn5)C[C@@H](C[C@H]3S2(=O)=O)O4)cc1	-8
COc1cccc(-c2nc3c(s2)CN(S(=O)(=O)c2cccc(Cl)c2)CC3)c1	-36
CC[C@H]1CN2CCc3cc(OC)c(OC)cc3C2C[C@@H]1CC1NCCc2cc(OC)c(OC)cc21 (some centres undefined)	-79*
